KCNQ2 block: inhibitors of rat KCNQ2 potassium channel; O88943; B-score at 10 µM; actives 1.1% (n = 310,000); AID 2156; CHO-K1 KCNQ2, FluxOR thallium flux, 20 min; active compounds read low;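 active means fluorescence ratio B-score at most minus 3 library SDs, with starting brightness B-score within 2 library SDs, cut at about -5.5 in these data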
KCNQ2 enhance: KCNQ2 (rat) channel potentiation. CHO-K1 KCNQ2, FluxOR thallium flux fluorescence; active compounds read high. B-score at 10 µM. actives 0.54% (n = 310,000). AID 2239;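 active means fluorescence ratio B-score at least 3 SD of library B-scores, with initial fluorescence B-score within 3 of them, cut at about 5.3 in these data; same plate scores as AID 2156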;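 further: B-score of peak minus minimum over baseline fluorescence ratio after K+ and Tl+ stimulus; positive B-score means potentiation of KCNQ2 with more thallium influx and brighter signal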
KCNQ2 block conf: confirmation of rat KCNQ2 potassium channel inhibitors | AID 493025 | activity change, negative = inhibition, % at 10 µM | actives 57% (n = 1,000) | KCNQ2-expressing cells, thallium flux, inhibition; active compounds read low | shares compounds with KCNQ2 block
KCNQ1 spec: KCNQ2 inhibitor that also affects human KCNQ1 channel; shares compounds with KCNQ2 block; KCNQ1-expressing cells, FluxOR thallium flux fluorescence; active compounds read low; activity change, negative = inhibition, % at 10 µM; actives 15% (n = 1,000); AID 493026;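 active means activity change at least 3 SD of negative controls below their mean in both duplicate wells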;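 further: CHO cells stably transfected with KCNQ1 and depolarized by potassium stimulus; peak minus minimum fluorescence over baseline after thallium addition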
Target sequence (P51787 whole entry, looked up): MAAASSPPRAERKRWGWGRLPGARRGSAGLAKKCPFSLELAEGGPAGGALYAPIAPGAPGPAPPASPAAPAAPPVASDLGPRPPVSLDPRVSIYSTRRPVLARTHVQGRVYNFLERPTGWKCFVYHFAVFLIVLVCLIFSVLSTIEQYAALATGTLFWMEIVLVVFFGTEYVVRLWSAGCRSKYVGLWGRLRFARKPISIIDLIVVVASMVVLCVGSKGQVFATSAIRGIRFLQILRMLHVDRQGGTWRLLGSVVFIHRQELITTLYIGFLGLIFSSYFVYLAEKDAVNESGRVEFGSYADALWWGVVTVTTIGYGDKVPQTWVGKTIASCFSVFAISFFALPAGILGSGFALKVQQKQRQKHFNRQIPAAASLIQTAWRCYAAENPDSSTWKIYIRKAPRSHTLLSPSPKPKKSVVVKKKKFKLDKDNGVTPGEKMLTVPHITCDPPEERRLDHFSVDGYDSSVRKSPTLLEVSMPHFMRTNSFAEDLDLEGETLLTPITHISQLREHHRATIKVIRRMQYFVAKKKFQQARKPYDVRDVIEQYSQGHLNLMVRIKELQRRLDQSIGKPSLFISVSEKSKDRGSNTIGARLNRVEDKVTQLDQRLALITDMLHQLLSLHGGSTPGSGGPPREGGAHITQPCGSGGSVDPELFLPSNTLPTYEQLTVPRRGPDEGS
CHO parental ctr: KCNQ2 inhibitor counter-screen hit in parental CHO cells. shares compounds with KCNQ2 block. thallium flux counter-screen; active compounds read low. activity change, % at 10 µM. actives 14% (n = 1,000). AID 493029
KCNQ2 patch conf: rat KCNQ2 inhibition confirmed by electrophysiology. shares compounds with KCNQ2 block. KCNQ2-expressing cells, automated patch clamp current. calls only at 10 µM. actives 49% (n = 550)
Numbers stand for hits; 0 = inactive; - = no result given; + = active, no number. This is a sample that favours compounds with a hit; in the whole collection about 1.6% have one here. Unless noted, how the calls were made is not given here.

SMILES	KCNQ2 block	KCNQ2 enhance	KCNQ2 block conf	KCNQ1 spec	CHO parental ctr	others
CC(=O)c1ccc[n+](CC(=O)NC(C)c2ccccc2)c1 (stereo unspecified)	0	-	-	-	-
CCN1CCN(S(=O)(=O)c2ccc(Cl)c(C(=O)N(C)Cc3ccc(F)cc3)c2)CC1	0	0	-	-	-
CCOc1ccc(C(=O)N2CCCC2)cc1	0	0	-	-	-
CCOc1ccccc1NC(=O)C1CCCN(S(=O)(=O)c2ccc3c(c2)C(C)(C)C(=O)N3C)C1 (stereo unspecified)	0	-	-	-	-
O=C(O)CCc1nn2c3ccccc3nc2n(Cc2ccccc2)c1=O	0	0	-	-	-
O=C(Nc1cccc(Cl)c1)N(CCN1CCOCC1)Cc1ccccc1F	0	-	-	-	-
Cc1ccccc1Sc1c(C#N)c(-c2ccccc2)nn1C	-10.5	0	-36.0%	-35.5%	-31.5%	KCNQ2 patch conf=0
CC(/C=N/Nc1nc(N2CCCCC2)nc(N2CCCCC2)n1)=C\c1ccccc1	-8.17	0	-33.5%	-34.5%	-25.5%	KCNQ2 patch conf=0
COc1ccccc1CC1(C)NC(=O)N(CC(=O)Nc2cc(C)on2)C1=O (stereo unspecified)	0	-	-	-	-
COC(=O)/C(=C(/F)Sc1cc(C)c(O)c(C)c1)C(F)(F)F	0	-	-	-	-
O=[N+]([O-])c1cccc(/C=N/Nc2nc(N3CCCCC3)nc(N3CCCCC3)n2)c1	-7.67	0	-34.0%	0	0	KCNQ2 patch conf=0
O=C(NCC(c1ccco1)N1CCc2ccccc2C1)C(=O)Nc1ccccc1F (stereo unspecified)	-7	0	-26%	0	0	KCNQ2 patch conf=0
CC(C)(C)c1ccc(NC(=O)NC2CCCc3ccccc32)cc1 (stereo unspecified)	0	-	-	-	-
COc1ccc(/C=N/NC(=S)SC)cc1OC	0	0	-	-	-
Cc1oc2c(cc(NS(=O)(=O)c3ccc(F)cc3)c3ccccc32)c1C(=O)O	0	-	-	-	-
COc1ccc(Cl)cc1NC(=S)N1CCCC1	0	-	-	-	-
CCOC(=O)c1[nH]c(C)c(C(=O)NCc2cccnc2)c1C	0	-	-	-	-
COC(=O)CC1COc2ccccc2N1C(=O)c1ccc(C(C)(C)C)cc1 (stereo unspecified)	-6.8	0	-29%	0	0	KCNQ2 patch conf=+
Cc1cccc(/C=N/NC(=O)c2ccccc2OCc2cccc(Br)c2)n1	0	-	-	-	-
Cc1cc(-n2c(C)cc(C(=O)CSc3ccc4c(c3)OCCO4)c2C)no1	-6.9	0	-14%	0	0	KCNQ2 patch conf=+
COc1ccc(C2CC(=O)C=C(NNS(=O)(=O)c3ccc(C)cc3)C2)cc1 (stereo unspecified)	0	0	-	-	-
Cc1ccccc1CSCc1nc(N)nc(Nc2ccccc2C)n1	0	0	-	-	-
Cc1cccc(NC(=O)Cn2nnc3sc4c(c3c2=O)CC(C)(C)OC4)c1	0	-	-	-	-
O=C(NCCCc1ccc(F)cc1)C1CCC(=O)N(CCCN2CCCC2=O)C1 (stereo unspecified)	0	0	-	-	-
CCn1cnc2cc(NCc3nc4ccccc4n3Cc3ccccc3)ccc21	-8.5	0	-34%	0	0	KCNQ2 patch conf=+
SMILES	KCNQ2 block	KCNQ2 enhance	KCNQ2 block conf	KCNQ1 spec	CHO parental ctr	others
Cc1cc(C)c(C#N)c(SCC(=O)CC(=O)OC(C)C)n1	0	-	-	-	-
CC1CCN(S(=O)(=O)c2ccc3c(c2)NC(=O)CS3)CC1	0	-	-	-	-
Cc1cccc2cc(C(c3nnnn3C3CCCC3)N3CCOCC3)c(=O)[nH]c12 (stereo unspecified)	-7.8	0	-24%	0	0	KCNQ2 patch conf=+
CC1CN(S(=O)(=O)c2cccc(C(=O)N(CCc3ccccc3)Cc3ccccc3)c2)CC(C)O1 (stereo unspecified)	-8.3	0	-32%	-27%	0	KCNQ2 patch conf=+
CC(C)(C)OC(=O)NCCc1nnc(SCC(=O)c2ccc(Cl)cc2)o1	0	-	-	-	-
COc1ccc(/C=C2\C(=O)NCC(=O)N2Cc2ccccc2)cc1	0	-	-	-	-
CCOC(=O)C1CCN(C(c2cc3ccc(C)c(C)c3[nH]c2=O)c2nnnn2C2CCCCC2)CC1 (stereo unspecified)	0	-	-	-	-
CC(=O)Nc1ccc2c(c1)CCc1ccccc1-2	0	-	-	-	-
COc1ccccc1NC(=O)C(=O)NCC(c1ccco1)N1CCc2ccccc21 (stereo unspecified)	-7.2	0	0	0	0
C=CCn1c(CSCc2ccc(C)cc2)nnc1SCC(=O)NCc1ccccc1	-8.4	0	-22%	0	0	KCNQ2 patch conf=+
O=C(COC(=O)C1CCN(c2ccc(C(F)(F)F)cn2)CC1)Nc1ccc(Cl)cc1	0	0	-	-	-
COc1ccc(CNC(=O)CN(Cc2ccc(Cl)cc2)S(=O)(=O)c2ccccc2)cc1	-7.45	0	-29.5%	0	0	KCNQ2 patch conf=0
O=C(NC(=S)NCc1cccnc1)c1cc2ccccc2o1	0	0	-	-	-
CCn1c(SCC(=O)NC2CC2)nnc1-c1ccc(C)cc1	0	0	-	-	-
O=C(CCCN1CCC(C(=O)c2ccc(F)cc2)CC1)c1ccc(F)cc1	0	-	-	-	-
CCOC(=O)c1c(-c2ccccc2)csc1NC(=O)C(C)NCc1ccco1 (stereo unspecified)	-7.2	0	-31.0%	0	0	KCNQ2 patch conf=0
O=C(CSC1=NCCS1)NC(c1ccccc1)c1ccccc1	-8.2	0	-42%	-34%	-32%	KCNQ2 patch conf=+
O=C(O)CCc1ccc(-c2ccc(F)cc2)n1CC(=O)O	0	-	-	-	-
CCN(CC)C(=O)c1c2c(nc3ccccc13)-c1ccccc1CC2	-8.8	0	0	0	0
Cc1cc(OC(C)C(=O)NCCCN2CCOCC2)c2c(C)c(C)c(=O)oc2c1 (stereo unspecified)	0	0	-	-	-
Cc1cc(N2CCC(C)CC2)n2ncc(-c3ccccc3)c2n1	-8.3	0	-16.0%	0	0	KCNQ2 patch conf=0
C[C@]12C(=O)N(c3ccc(Cl)cc3)C(=O)N1[C@@H]1c3ccccc3OC[C@@H]1[C@H]2c1ccccc1	0	-	-	-	-
COc1ccc(CNC(=O)CN(c2ccc(C)cc2)S(=O)(=O)c2c(C)nn(C)c2C)cc1	0	-	-	-	-
Cc1ccc(CSCCNC(=O)CSCc2ccc([N+](=O)[O-])cc2)cc1	0	-	-	-	-
O=C(Nc1cc(C(F)(F)F)ccc1N1CCCCC1)c1cccc([N+](=O)[O-])c1	0	0	-	-	-
SMILES	KCNQ2 block	KCNQ2 enhance	KCNQ2 block conf	KCNQ1 spec	CHO parental ctr	others
O=C(Cn1ccc(C(F)(F)F)n1)N=Nc1c(O)[nH]c2ccc(Br)cc12	-9.3	0	-27%	0	0	KCNQ2 patch conf=+
Cc1ccccc1CNC(=O)c1ccccc1N(C)S(=O)(=O)c1ccccc1	-6.67	0	-40.0%	-35.5%	-28.0%	KCNQ2 patch conf=+
Cc1ccc(Sc2c(C#N)c(-c3ccccc3)nn2C)cc1	-8.5	0	0	0	0
Cc1ccc(NC(=O)/C(=C/c2cccc([N+](=O)[O-])c2)NC(=O)C2CCCCC2)cc1	0	0	-	-	-
Cc1c(CNC(=O)C2CCC(=O)N(CCc3ccccc3)C2)cnn1C (stereo unspecified)	0	0	-	-	-
Cc1ccccc1C(=NC(=O)c1ccccc1)c1ccccc1	-8.5	0	-28%	0	0	KCNQ2 patch conf=+
COc1ccc(CNC(NC(=O)c2ccccc2)(C(F)(F)F)C(F)(F)F)cc1	0	-	-	-	-
CNC(=O)CSCc1cnn(-c2ccccc2)c1-n1cccc1	0	0	-	-	-
CC1=C(C(=O)NC(C)c2ccccc2)C2(CCC(C)CC2)OC1=O (stereo unspecified)	0	-	-	-	-
CCn1c(N2CCN(C(=S)Nc3ccc(OC)cc3)CC2)nc2ccccc21	0	0	-	-	-
COc1cc2cc(C(c3nnnn3C3CCCC3)N3CCCCC3)c(=O)[nH]c2cc1OC (stereo unspecified)	-7	0	-22%	0	0	KCNQ2 patch conf=+
Cc1ccc(S(=O)(=O)N(C)c2ccccc2C(=O)Nc2ccc(F)cc2F)cc1	-8.57	0	0	0	0
CCCCCCCOC1(c2ccccc2)OC(=O)c2ccccc21 (stereo unspecified)	-8.5	0	-22%	0	0	KCNQ2 patch conf=0
COc1cccc(CNc2cccc3cccnc23)c1O	0	-	-	-	-
